The values below come from ChEMBL document CHEMBL1961873, “Compounds: GSK PKIS; Assays: Nanosyn kinase panel” (2012).

The test system of test [1] is Tyrosine-protein kinase ABL1 (Homo sapiens), P00519 [T315I]. The following applies: at 1 µM.
In test [2] the test system is Tyrosine-protein kinase ABL1 (Homo sapiens), P00519 [Y253F]. The following applies: at 0.1 µM.
Test [3] shares this test system. Conditions: at 1 µM.
Test [4] addresses Tyrosine-protein kinase ABL1 (Homo sapiens) (UniProt P00519). The following applies: at 0.1 µM.
Test [5] has the same target. Conditions: at 1 µM.
The target in test [6] is ALK tyrosine kinase receptor (Homo sapiens) (UniProt Q9UM73). The following applies: at 0.1 µM.
The target is the same in test [7]. The following applies: at 1 µM.
In test [8] the target is Tyrosine-protein kinase ABL2 (Homo sapiens) (UniProt P42684). Conditions: at 0.1 µM.
The target is the same in test [9]. The following applies: at 1 µM.
Test [10] deals with Tyrosine-protein kinase receptor UFO (Homo sapiens) (UniProt P30530). Conditions: at 0.1 µM.
For test [11] the target is unchanged. The following applies: at 1 µM.
In test [12] the target is Tyrosine-protein kinase Blk (Homo sapiens) (UniProt P51451). The following applies: at 0.1 µM.
For test [13] the target is unchanged. The following applies: at 1 µM.
In test [14] the target is T1, Cytoplasmic tyrosine-protein kinase BMX (Homo sapiens) (UniProt P51813).
T1 sequence (whole entry): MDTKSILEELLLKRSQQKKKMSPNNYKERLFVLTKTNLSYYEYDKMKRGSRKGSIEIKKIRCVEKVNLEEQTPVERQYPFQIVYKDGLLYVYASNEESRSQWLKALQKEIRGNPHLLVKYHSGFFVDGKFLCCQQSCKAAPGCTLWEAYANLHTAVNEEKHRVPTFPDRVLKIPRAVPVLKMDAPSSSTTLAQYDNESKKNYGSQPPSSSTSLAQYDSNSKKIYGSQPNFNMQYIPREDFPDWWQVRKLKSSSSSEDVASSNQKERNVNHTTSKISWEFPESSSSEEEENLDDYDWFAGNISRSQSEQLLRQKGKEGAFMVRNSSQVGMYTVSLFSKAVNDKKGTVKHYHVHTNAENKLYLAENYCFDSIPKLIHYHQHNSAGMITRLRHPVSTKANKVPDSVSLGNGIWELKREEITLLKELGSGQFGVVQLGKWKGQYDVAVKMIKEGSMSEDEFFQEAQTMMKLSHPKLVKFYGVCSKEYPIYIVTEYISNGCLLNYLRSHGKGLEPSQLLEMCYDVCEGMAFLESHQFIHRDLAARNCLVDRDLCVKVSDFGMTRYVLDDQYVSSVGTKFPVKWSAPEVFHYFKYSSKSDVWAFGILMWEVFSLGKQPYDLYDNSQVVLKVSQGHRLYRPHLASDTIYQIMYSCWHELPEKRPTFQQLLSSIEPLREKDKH
The following applies: at 0.1 µM.

For test [15], the target named is T1, Cytoplasmic tyrosine-protein kinase BMX (Homo sapiens). The following applies: at 1 µM.
In test [16] the target is Protein-tyrosine kinase 6 (Homo sapiens) (UniProt Q13882). Conditions: at 0.1 µM.
Test [17] shares this target. The following applies: at 1 µM.
Test [18] deals with Tyrosine-protein kinase BTK (Homo sapiens) (UniProt Q06187). The following applies: at 0.1 µM.
Test [19] shares this target. Conditions: at 1 µM.
Test [20] deals with Tyrosine-protein kinase CSK (Homo sapiens) (UniProt P41240). Conditions: at 0.1 µM.

SMILES strings stand for the structures.

Tyrosine-protein kinase receptor UFO (Homo sapiens), sequence (P30530 whole entry): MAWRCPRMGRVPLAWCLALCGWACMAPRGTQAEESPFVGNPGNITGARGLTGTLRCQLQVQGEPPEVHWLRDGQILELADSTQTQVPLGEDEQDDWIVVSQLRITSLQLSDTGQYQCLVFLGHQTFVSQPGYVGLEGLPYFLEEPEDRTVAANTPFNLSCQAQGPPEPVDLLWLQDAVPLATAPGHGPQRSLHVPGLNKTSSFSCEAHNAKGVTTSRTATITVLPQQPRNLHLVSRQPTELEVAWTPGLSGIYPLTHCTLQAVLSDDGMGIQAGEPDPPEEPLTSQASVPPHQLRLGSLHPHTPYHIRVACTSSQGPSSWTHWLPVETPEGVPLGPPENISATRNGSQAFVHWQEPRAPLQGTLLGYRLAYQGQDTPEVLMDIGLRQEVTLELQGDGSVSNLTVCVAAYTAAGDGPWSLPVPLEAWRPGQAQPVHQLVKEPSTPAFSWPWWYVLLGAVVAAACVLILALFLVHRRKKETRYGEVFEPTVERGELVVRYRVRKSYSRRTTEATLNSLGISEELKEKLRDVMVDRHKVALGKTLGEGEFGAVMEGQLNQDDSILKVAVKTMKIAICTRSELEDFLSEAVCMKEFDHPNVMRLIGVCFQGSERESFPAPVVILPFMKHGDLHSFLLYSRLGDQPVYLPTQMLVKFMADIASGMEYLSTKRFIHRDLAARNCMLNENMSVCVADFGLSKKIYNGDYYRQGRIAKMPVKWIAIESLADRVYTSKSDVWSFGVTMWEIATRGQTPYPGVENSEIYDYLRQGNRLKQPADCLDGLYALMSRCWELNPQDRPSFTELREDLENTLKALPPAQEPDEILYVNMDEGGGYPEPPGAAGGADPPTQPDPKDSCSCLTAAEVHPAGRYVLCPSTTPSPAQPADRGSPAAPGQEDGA
Tyrosine-protein kinase CSK (Homo sapiens), sequence (P41240 2-450 limits assumed): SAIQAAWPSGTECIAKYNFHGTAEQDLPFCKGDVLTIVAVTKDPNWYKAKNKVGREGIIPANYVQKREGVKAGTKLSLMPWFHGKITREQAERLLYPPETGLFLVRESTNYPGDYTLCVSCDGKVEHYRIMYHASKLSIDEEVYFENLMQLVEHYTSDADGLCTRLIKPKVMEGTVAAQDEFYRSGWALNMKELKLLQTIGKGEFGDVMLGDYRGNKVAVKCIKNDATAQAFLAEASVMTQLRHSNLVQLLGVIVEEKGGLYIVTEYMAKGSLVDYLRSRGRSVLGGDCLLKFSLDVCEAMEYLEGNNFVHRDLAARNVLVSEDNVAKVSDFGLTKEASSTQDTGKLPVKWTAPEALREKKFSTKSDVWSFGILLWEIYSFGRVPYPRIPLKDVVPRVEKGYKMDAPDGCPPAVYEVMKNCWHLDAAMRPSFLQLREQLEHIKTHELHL
Tyrosine-protein kinase Blk (Homo sapiens), sequence (P51451 2-505 limits assumed): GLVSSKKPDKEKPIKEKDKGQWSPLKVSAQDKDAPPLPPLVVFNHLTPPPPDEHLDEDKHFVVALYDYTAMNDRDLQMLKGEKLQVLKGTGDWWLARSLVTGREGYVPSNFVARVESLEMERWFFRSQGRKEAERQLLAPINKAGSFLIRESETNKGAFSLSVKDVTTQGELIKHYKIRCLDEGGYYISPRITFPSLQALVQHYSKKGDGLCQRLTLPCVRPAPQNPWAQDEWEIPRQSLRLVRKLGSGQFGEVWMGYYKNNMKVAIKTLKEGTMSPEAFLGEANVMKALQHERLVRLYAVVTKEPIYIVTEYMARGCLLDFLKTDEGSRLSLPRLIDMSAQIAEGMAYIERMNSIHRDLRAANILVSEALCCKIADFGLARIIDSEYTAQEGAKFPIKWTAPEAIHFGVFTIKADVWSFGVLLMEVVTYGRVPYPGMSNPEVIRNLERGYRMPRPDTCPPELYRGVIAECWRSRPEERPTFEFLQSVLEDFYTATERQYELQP
Tyrosine-protein kinase BTK (Homo sapiens), sequence (Q06187 whole entry): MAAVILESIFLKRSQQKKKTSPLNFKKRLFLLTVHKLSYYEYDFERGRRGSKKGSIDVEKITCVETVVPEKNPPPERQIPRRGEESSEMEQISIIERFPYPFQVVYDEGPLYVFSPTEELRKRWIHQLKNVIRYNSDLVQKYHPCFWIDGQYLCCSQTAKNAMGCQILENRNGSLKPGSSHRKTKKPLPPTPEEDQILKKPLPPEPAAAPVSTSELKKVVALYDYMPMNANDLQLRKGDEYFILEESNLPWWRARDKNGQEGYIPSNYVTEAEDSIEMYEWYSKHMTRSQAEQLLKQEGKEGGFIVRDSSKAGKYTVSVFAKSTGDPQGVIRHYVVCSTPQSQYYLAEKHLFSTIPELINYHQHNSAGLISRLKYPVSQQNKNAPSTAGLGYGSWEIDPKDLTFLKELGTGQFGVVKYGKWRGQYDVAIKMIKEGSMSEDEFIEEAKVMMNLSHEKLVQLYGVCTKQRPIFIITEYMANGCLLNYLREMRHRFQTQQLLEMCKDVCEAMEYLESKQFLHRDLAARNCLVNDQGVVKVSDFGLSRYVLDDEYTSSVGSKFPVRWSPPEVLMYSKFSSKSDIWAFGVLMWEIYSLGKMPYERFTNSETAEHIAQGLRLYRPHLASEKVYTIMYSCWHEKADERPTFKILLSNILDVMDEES
ALK tyrosine kinase receptor (Homo sapiens), sequence (Q9UM73 19-1620 limits assumed): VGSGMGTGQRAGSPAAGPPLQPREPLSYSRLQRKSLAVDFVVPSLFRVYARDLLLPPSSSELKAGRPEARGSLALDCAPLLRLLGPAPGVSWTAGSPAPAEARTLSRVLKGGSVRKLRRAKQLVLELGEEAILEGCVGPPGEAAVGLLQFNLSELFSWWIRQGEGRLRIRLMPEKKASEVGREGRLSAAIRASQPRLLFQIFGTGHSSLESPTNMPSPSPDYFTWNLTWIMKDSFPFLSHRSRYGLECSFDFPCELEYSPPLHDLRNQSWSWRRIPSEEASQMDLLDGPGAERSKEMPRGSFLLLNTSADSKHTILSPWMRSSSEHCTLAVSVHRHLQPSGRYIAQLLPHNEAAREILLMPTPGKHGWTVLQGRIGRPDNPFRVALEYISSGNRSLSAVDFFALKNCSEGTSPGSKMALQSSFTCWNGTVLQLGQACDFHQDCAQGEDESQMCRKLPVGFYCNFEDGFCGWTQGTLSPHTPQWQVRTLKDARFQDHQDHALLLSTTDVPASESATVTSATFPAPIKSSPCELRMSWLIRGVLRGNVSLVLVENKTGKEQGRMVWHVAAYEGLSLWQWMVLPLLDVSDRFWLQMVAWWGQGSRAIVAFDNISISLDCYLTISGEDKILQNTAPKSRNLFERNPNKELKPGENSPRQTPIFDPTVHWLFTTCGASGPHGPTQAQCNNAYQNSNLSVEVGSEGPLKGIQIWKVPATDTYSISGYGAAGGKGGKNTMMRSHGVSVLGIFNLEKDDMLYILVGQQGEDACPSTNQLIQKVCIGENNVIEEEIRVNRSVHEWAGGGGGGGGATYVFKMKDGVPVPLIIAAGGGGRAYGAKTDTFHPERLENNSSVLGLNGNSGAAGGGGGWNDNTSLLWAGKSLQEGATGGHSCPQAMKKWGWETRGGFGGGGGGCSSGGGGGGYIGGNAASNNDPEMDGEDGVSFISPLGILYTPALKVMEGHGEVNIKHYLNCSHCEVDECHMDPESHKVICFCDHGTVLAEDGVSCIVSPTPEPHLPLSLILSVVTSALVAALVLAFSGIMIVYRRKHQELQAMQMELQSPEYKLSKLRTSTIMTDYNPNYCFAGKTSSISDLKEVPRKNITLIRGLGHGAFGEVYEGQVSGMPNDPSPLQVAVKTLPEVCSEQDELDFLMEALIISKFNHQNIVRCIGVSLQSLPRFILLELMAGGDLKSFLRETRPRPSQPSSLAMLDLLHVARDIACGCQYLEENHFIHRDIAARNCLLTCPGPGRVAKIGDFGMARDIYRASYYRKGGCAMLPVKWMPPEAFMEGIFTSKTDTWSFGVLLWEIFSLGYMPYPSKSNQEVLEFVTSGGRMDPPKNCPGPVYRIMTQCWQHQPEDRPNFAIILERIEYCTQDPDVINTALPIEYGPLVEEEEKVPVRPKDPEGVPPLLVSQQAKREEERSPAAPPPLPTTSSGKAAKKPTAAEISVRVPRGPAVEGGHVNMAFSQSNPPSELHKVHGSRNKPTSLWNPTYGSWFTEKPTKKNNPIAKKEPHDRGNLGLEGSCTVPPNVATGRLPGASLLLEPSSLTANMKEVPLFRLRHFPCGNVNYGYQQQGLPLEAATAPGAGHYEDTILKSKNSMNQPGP
Protein-tyrosine kinase 6 (Homo sapiens), sequence (Q13882 whole entry, looked up): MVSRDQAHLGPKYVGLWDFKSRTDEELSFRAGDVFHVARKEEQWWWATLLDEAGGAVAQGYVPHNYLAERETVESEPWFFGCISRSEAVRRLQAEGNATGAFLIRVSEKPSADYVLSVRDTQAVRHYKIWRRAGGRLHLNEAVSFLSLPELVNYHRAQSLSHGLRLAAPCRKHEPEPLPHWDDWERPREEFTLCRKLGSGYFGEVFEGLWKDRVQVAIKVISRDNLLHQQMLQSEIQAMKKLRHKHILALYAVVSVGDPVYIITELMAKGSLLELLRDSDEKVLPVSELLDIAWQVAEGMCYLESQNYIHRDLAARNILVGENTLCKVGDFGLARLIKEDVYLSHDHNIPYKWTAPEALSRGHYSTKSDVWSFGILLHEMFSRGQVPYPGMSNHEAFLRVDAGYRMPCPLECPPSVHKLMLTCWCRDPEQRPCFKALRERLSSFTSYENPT

`CC(C)=Cc1cccc2c1/C(=N/Nc1ccc(S(N)(=O)=O)cc1)C(=O)N2`: the inhibition in test [1] was 18.2%; in [2] it was 4.12%; in test [3], 21.9%; in [4], 2.44%; in test [5] it was 12.7%; in [6], 2.57%. The inhibition came out at 10.4% in test [7]; 3.09% in test [8]; 14% in test [9]; 1.02% in test [10]; 5.18% in test [11]; 3.01% in test [12]. Besides, the inhibition was 31.1% in [13]; -0.19% in [14]; 6.64% in test [15]; 1.35% in test [16]; -1.64% in test [17]; 1.86% in test [18]. Moreover, the inhibition was 3.95% in test [19] and 0.6% in test [20].
`COc1cc(C=NNc2ncnc3c2cnn3-c2ccccc2)ccc1O`: the inhibition was 82.1% in test [1]; 43.3% in test [2]; 86.6% in test [3]; 23.4% in test [4]; 73.7% in test [5]; 2.44% in test [6]. Also, the inhibition in test [7] is 6.69%; in test [8], 11.6%; in test [9], 71.5%; in [10], -1.48%; in test [11] it was 10.6%; in [12] it was 10.3%. For the same compound, the inhibition in [13] stood at 65.5%; in test [14] it was 3.92%; in [15], 21.9%; in test [16] it was 2.93%; in test [17], 14.2%; in test [18] it was 1.25%. In addition, the inhibition came out at 2.34% in test [19] and 4.22% in test [20].
`CCCN1CCC(Oc2cc(Nc3nc(Nc4cccc(F)c4C(N)=O)c4cc[nH]c4n3)c(OC)cc2Cl)CC1`: the inhibition in [1] amounted to 1.37%; in [2], 1.12%; in [3], 3.82%; in test [4], 4.76%; in test [5], 10.1%; in test [6], 55.7%. Further, the inhibition amounted to 78.2% in test [7]; 4.89% in [8]; 12.3% in [9]; 5.22% in [10]; 6.29% in test [11]; 0.32% in test [12]. Moreover, the inhibition in [13] was 4.43%; in test [14], -3.07%; in test [15], 0.44%; in test [16] it was 2.81%; in [17] it was 14.8%; in test [18], 0.06%. Besides, the inhibition in [19] was 0.8%; in [20], -0.02%.
Regarding `CC(=O)Nc1cccc(C#Cc2cncnc2Nc2ccc(OCc3cccc(F)c3)c(Cl)c2)n1`, the inhibition is 2.23% in [1]; 2.32% in test [2]; 1.84% in test [3]; 1.24% in test [4]; 4.88% in test [5]; -2.16% in [6]. Besides, the inhibition in test [7] is -2.6%; in test [8] it was 0.55%; in test [9] it was 3.74%; in test [10], 7.46%; in test [11] it was 1.38%; in [12], 1.94%. The inhibition is 1.82% in [13]; 1.43% in [14]; 0.97% in [15]; -2.54% in test [16]; 1.12% in test [17]; 0.29% in test [18]. In addition, the inhibition in test [19] was 0.86%; in test [20], -1.09%.
Consider `COc1cc2ncn(-c3cc(OCc4ccccc4Cl)c(C(N)=O)s3)c2cc1OC`, for which the inhibition in test [1] was determined as 27.1%; in test [2], 4.62%; in [3], 32.7%; in test [4], 3.59%; in [5], 32.2%; in [6], 1.53%. The inhibition in [7] was determined as 5.8%; in [8] it was 1.8%; in [9], 21.1%; in test [10], 0.24%; in test [11], 2.44%; in test [12], 1%. The inhibition in [13] is 23.1%; in test [14], 1.94%; in [15], 4.4%; in test [16], 0.65%; in [17], 7.77%; in [18] it was -0.87%. The inhibition worked out at 1.14% in test [19] and 0.5% in test [20].
As for `Cc1ccc(C(=O)NC2CCCCC2)cc1-c1ccc(C(=O)NCC2CC2)cc1`, the inhibition in [1] is -0.78%; in [2], 1.39%; in test [3], 2.22%; in [4], 4.64%; in test [5] it was 6.52%; in [6] it was 2.91%. In addition, the inhibition in test [7] worked out at 4.07%; in test [8], 4.04%; in [9], 8.56%; in test [10], 0.41%; in test [11], 3.11%; in [12] it was 2.04%. Besides, the inhibition came out at 3.76% in test [13]; 2.45% in [14]; 4.53% in test [15]; 1.79% in [16]; 3.75% in [17]; 1.78% in [18]. For the same compound, the inhibition in test [19] stood at 3.37%; in test [20] it was 2.72%.

In general, inhibition refers to the relative decrease from the control value, in per cent.
